Reference: PubChem BioAssay (Tox21)
Results filed as inconclusive are left out. Where a call stands in place of a potency, no number is given. Calls of active or inactive are those of the source. Calls come from the whole dose curve; as a rule, active = well fitted cell-killing curve with a large enough effect in the repeat runs; inconclusive = weak or mixed curves, or effect the other way; inactive = flat fitted curve, though single readings scatter.

How the values were obtained:
[1] = cAMP Responsive Elements (CRE) small molecule antagonists, cell-based qHTS assay: qHTS cell viability counter screen (AID 2060913); note: nearly all actives have a fitted effect of over 40% in size
How it was run: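 HEK293T CRE-bla, 2,000 cells/well, 18 h preincubation; cpd in DMSO + NKH477 0.25 uM final, 3 h 37 C/5% CO2; LiveBLAzer 2 h RT, then CellTiter-Glo 30 min RT, luminescence.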

[2] = cAMP Responsive Elements (CRE) small molecule agonists, cell-based qHTS assay: qHTS cell viability counter screen (AID 2060914); note: nearly all actives have a fitted effect of over 50% in size
How it was run: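 In the same wells as the reporter read, viability of CRE-bla HEK 293T cells was quantified by CellTiter-Glo luminescence after a 3 h compound exposure.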

CC(C)c1ccc(C=O)cc1
Potency [1]: inactive
Potency [2]: inactive

CC(=O)[C@]1(O)Cc2c(O)c3c(c(O)c2[C@@H](O[C@H]2C[C@H](N)[C@H](O)[C@H](C)O2)C1)C(=O)c1ccccc1C3=O
Potency [1]: inactive
Potency [2]: inactive

COCCOC
Potency [1]: inactive
Potency [2]: inactive

NC(Cc1c[nH]c2ccccc12)C(=O)O (centres undefined)
Potency [1]: inactive
Potency [2]: inactive

CCOC(=O)CC(=O)OCC
Potency [1]: inactive
Potency [2]: inactive

CCOC(=O)/C=C\C(=O)OCC
Potency [1]: inactive
Potency [2]: inactive

Nc1ccc(S(=O)(=O)Nc2ccc(Cl)nn2)cc1
Potency [1]: inactive
Potency [2]: inactive
